Assay results as given in PubChem BioAssay (NCI).
Compounds without any hit were thinned out: in the full panel of roughly 83,000, 20% have a hit.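 Single-dose data. Exposure time 48 hours. Values below 10 considered active.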 A number with no mark means an inactive call. Activity calls are given as the source filed them.

Each compound was assayed on SK-MEL-28 melanoma (assay: NCI-60 one-dose screen, 48 h (100 = growth as untreated, 0 = no growth, -100 = all killed)). Details: 10 µM unless noted.

Compound | growth
CCCCC1COc2cccc3c(SCC(=O)N(C)c4cccc(Cl)c4)cc[n+]1c23 (centres undefined) | 106%
COc1ccc(-c2c(N)n[nH]c2-c2ccccc2O)cc1OC | 103%
CCOC(=O)c1sc(-c2ccc(OS(=O)(=O)c3ccc(C(C)(C)C)cc3)c(C=O)c2)nc1C | 81.9%
Cc1nc(Nc2ccc(NC(=S)Nc3ccccc3)cc2)nc2nc(Nc3ccc(S(=O)(=O)O)cc3)[nH]c(=O)c12 | 125%
COc1ccc(/C=C2\COc3ccc(O)cc3C2=O)c(OC)c1 | 64%
COc1ccc(/C(C)=C(\c2ccc(Cl)cc2)c2ccc(OCCCN(C)C)cc2)cc1F | 37.8%
Cc1nc(Nc2ccc(NC(=S)Nc3ccccc3)cc2)c2ccccc2n1 | 108%
C=C1C(=O)O[C@H]2[C@H]1CC/C(COC(=O)/C=C\C(=O)NCc1ccc(Cn3c(=O)sn(-c4ccc(OC)cc4)c3=O)cc1)=C\CC[C@@]1(C)O[C@@H]21 | -92% (active)
CN(C)CCn1cc(-c2ccc3c(Nc4ccc(CC(=O)Nc5cccc(F)c5)cc4)ncnc3c2)cn1 | -89.6% [30 µM] (active)
COc1cc(/C=C/c2nc(Nc3ccc(S(=O)(=O)Nc4cc(C)on4)cc3)c3ccccc3n2)ccc1O | 74%
COc1ccc(/C(C)=C(\c2ccc(Cl)cc2)c2ccc(OCCN3CCCC3)cc2)cc1F | -42.1% (active)
Cc1nc(Nc2ccc(S(=O)(=O)Nc3cc(C)on3)cc2)c2ccccc2n1 | 110%
COc1ccc(OC)c(/C=C2\COc3ccc(O)cc3C2=O)c1 | 94.9%
CCN(CC)CCOc1ccc(/C(=C(\C)c2ccc(F)c(OC)c2)c2ccc(Cl)cc2)cc1 | -64.6% (active)
O[C@H]1CO[C@H]2[C@@H]1OC[C@@H]2Oc1ccc(Nc2ccnc(Nc3ccc(O[C@H]4CO[C@H]5[C@@H]4OC[C@@H]5O)c(Cl)c3)n2)cc1Cl | 20.4%
CC(=O)Nc1ccc(-c2cc3c(NCc4ccc(F)cc4)ncnc3s2)cc1 | 93.5%
C/C(Cc1ccc(Cl)cc1)=C(/c1ccc(Cl)cc1)c1ccc(OCCN(C)C)cc1 | 84.4%
C=C1C(=O)O[C@H]2[C@H]1CC/C(COC(=O)/C=C\C(=O)NCc1ccc(Cn3c(=O)sn(CCCC)c3=O)cc1)=C\CC[C@@]1(C)O[C@@H]21 | -92.1% (active)
Cc1nc(Nc2cccc(NC(=O)Nc3ccc(Cl)cc3)c2)c2ccccc2n1 | 102%
COc1ccc(/C=C2\COc3ccc(O)c(O)c3C2=O)c(OC)c1 | 76.4%

Compound | growth
CCN(CC)CCOc1ccc(/C(=C(\C)c2ccc(OC)c(F)c2)c2ccc(Cl)cc2)cc1 | 68%
C=C1C(=O)O[C@H]2[C@H]1CC/C(COC(=O)/C=C\C(=O)NCc1ccc(Cn3c(=O)sn(-c4ccc(C#N)cc4)c3=O)cc1)=C\CC[C@@]1(C)O[C@@H]21 | -96.2% (active)
CN(C)CCN1C(=O)c2cccc3c(-c4ccc(-c5nc6c7ccccc7c7ccccc7c6[nH]5)cc4)ccc(c23)C1=O | 114%
c1ccc([P+](CCCc2n(Cc3ccc4ccccc4c3)c3ccccc3[n+]2Cc2ccc3ccccc3c2)(c2ccccc2)c2ccccc2)cc1 | 37.1%
CCCCS(=O)(=O)Oc1ccc(-c2nc(C)c(C(=O)OCC)s2)cc1C=O | 90%
CCCCN(Cc1ccc(C(=O)NO)cc1)C(=O)Nc1ccc(OCCCCCCCCCn2cc(CCCCC(=O)N[C@H](C(=O)N3C[C@H](O)C[C@H]3C(=O)NCc3ccc(-c4scnc4C)cc3)C(C)(C)C)nn2)cc1 | 62.8%
COc1ccc(/C(C)=C(\c2ccc(Cl)cc2)c2ccc(OCCN3CCCCCC3)cc2)cc1F | 26%
C=C1C(=O)O[C@H]2[C@H]1CC/C(COC(=O)/C=C\C(=O)NCc1ccc(Cn3c(=O)sn(-c4ccc(Cl)cc4)c3=O)cc1)=C\CC[C@@]1(C)O[C@@H]21 | -93.5% (active)
O[C@H]1CO[C@H]2[C@@H]1OC[C@@H]2Oc1ccc(Nc2nc(Nc3ccc(F)c(Cl)c3)ncc2F)cc1Cl | 99.7%
O=C(CCc1nc(-c2cccc(Cl)c2)no1)Nc1ccccn1 | 99.5%
COc1ccc(Cn2cnc3cc(C(=O)Nc4cccc5ccccc45)ccc32)c(OC)c1 | 60.6% [30 µM]
Cc1nc(Nc2ccc(N)cc2)c2ccccc2n1 | 114%
COc1cccc(/C=C2\COc3ccc(O)cc3C2=O)c1OC | 96.6%
CC(C)c1ccc(NC(=O)Cc2ccc(Nc3ncnc4cc(-c5cnn(CCN(C)C)c5)ccc34)cc2)cc1 | -82.2% [30 µM] (active)
O=C1c2cccc3c(-c4ccc(-c5nc6c7ccccc7c7ccccc7c6[nH]5)cc4)ccc(c23)C(=O)N1CCN1CCNCC1 | 119%
O=C1/C(=C/c2ccc([N+](=O)[O-])cc2)COc2ccc(O)c(O)c21 | 54.6%
Cn1ccnc1C(=O)/C=C/c1ccc(C(=O)Nc2ccc(S(F)(F)(F)(F)F)cc2)cc1 | 79.5%
COc1ccc(OC)c(C(=O)Nc2cccc(-c3cc(=O)c4ccccc4o3)c2)c1 | 104%
C=C1C(=O)O[C@H]2[C@H]1CC/C(COC(=O)/C=C\C(=O)NCc1ccc(Cn3c(=O)sn(CCCI)c3=O)cc1)=C\CC[C@@]1(C)O[C@@H]21 | -94.7% (active)
